Measurements as given in PubChem BioAssay AID463173 (ICCB-Longwood Screening Facility, Harvard Medical School, 2010).
Hit rate of the full screen: of about 52,000 compounds, about 1,700 (3.3%) were called active. Cut-off read from the data, not from the text of the source: active = survival mostly below about 52% (no sharp cut-off); inactive = mostly above about 56%. Only a selection was taken, and actives are over-represented in it overall.

Each compound was assayed on Wild type (assay: growth inhibition of S. aureus wild type versus tarO mutant, primary screen, teichoic acid synthesis inhibitors, RN4220, OD600 (AID 463173)). Conditions: S. aureus RN4220 wild type/DeltatarO growth, OD600, 18 h, hits give low values, screened at 18.75 µg/mL (by protocol).
In the case of C=CCn1c(C(=O)OCC)cc2oc(C)cc21, the survival is reported as 111% (inactive). For COc1cccc(CNC(=O)CN2C(=O)COc3ccc(S(=O)(=O)Nc4ccccc4)cc32)c1, the survival was 73% (inactive). For CCOc1ccccc1CN1CCc2nc(N3CCN(c4ccccc4F)CC3)ncc2C1, the survival was -6% (active). In the case of Cc1ccccc1Cn1cc(CCC(=O)NC(C)c2ccccc2)c2ccccc21 (centres undefined), the survival is reported as 84% (inactive). For CCc1nnc(NC(=O)c2cc(=O)c3cc(C)c(C)cc3o2)s1, the survival was 74% (inactive). Cc1cc(C)c2c(-n3cccc3)c(C(=O)NCCc3ccc(Cl)cc3)sc2n1 was tested, and the survival was 118% (inactive). O=C(NC1CCCCC1)C(c1ccco1)N(C(=O)C1COc2ccccc2O1)c1cccc(F)c1 (centres undefined) was tested, and the survival was 132% (inactive). With CCCN(C(=O)c1c(C)oc2ncn(CC(C)C)c(=O)c12)c1ccccc1C the survival was 59% (inactive). In the case of COc1ccccc1Nc1nc2c(S(=O)(=O)c3ccc(C(C)C)cc3)nnn2c2ccsc12, the survival is reported as 116% (inactive). With CN1CCN(C(CNC(=O)C(=O)Nc2ccc(F)cc2)c2cccnc2)CC1 (centres undefined) the survival was 96% (inactive). For CCn1cc2nc(SCc3c(F)cccc3Cl)n(CCc3ccccc3)c(=O)c2n1, the survival was 64% (inactive). In the case of Oc1c(C(c2ccccc2)N2CCCC2)sc2nc(-c3ccco3)nn12 (centres undefined), the survival is reported as -3% (active). In the case of Nn1cnnc1SCC(=O)N(C1CCCCC1)C1CCCCC1, the survival is reported as 107% (inactive). With O=C(COCc1cc(-c2ccco2)on1)Nc1cc(Cl)ccc1O the survival was -2% (active). In the case of Cc1cccc2cc(C#N)c(SCC(=O)NCC3CCCO3)nc12 (centres undefined), the survival is reported as 103% (inactive). For CS(=O)(=O)N(CC(=O)N1CCCC1)c1cccc(Cl)c1Cl, the survival was 97% (inactive). With CCCn1c2ccccc2c2cnn(CC(=O)NCCc3ccc(OCC)cc3)c(=O)c21 the survival was -6% (active). In the case of CN(C)c1ncnc(Cl)c1N, the survival is reported as 101% (inactive). For CCc1cccc(C)c1NC(=O)c1cc(S(=O)(=O)N2CCN(c3ccccc3)CC2)ccc1F, the survival was 73% (inactive). In the case of CCOC(=O)C1CCN(c2nc3ccccc3nc2Cl)CC1, the survival is reported as -26% (active). With N#Cc1ccccc1CN1C(=O)c2ccccc2Sc2ccc(C(=O)OCc3ccco3)cc21 the survival was 85% (inactive). Cc1ccc2nc(-c3ccncc3)c(Nc3ccccc3C)n2c1 was tested, and the survival was 101% (inactive). COC(=O)c1cc2sc(C)cc2n1Cc1ccccc1 was tested, and the survival was 83% (inactive). With Cc1cccc(CN2C(=O)c3ccccc3Sc3ccc(C(=O)NCc4ccco4)cc32)c1 the survival was 75% (inactive). With CCc1ccccc1NC(=O)CCNS(=O)(=O)c1ccc2c(c1)CCCC(=O)N2 the survival was 73% (inactive). In the case of Cc1ccc(-c2nc(CCNC(=O)C(=O)Nc3ccc(C)c(C)c3)cs2)cc1, the survival is reported as -3% (active). With CCOc1ccc(CNC(=O)C2CCN(S(=O)(=O)N3CCC(C)CC3)CC2)cc1OC the survival was 84% (inactive). For CN1/C(=C2/SC(=O)N(Cc3ccccc3)C2=O)Sc2ccccc21, the survival was 118% (inactive). CCCn1nc(NC(=O)c2cccc(Cl)c2)c2cc3cccc(C)c3nc21 was tested, and the survival was 87% (inactive). With COc1nnc(-c2ccc(N3CCCCC3)c(NC(=O)c3ccccc3Cl)c2)c2ccccc12 the survival was -7% (active). CCCCOc1ccc(C(=O)NCCS(=O)(=O)N2CCN(c3ccc(F)cc3)CC2)cc1 was tested, and the survival was 65% (inactive). In the case of COc1ccc(Cn2nnc3c(=O)[nH]c(C4CCN(C(=O)c5ccc(C)cc5)CC4)nc32)cc1OC, the survival is reported as 53% (inactive). In the case of Nc1cccc(-c2cn3ccsc3n2)c1, the survival is reported as 55% (inactive). With COc1ccc(CCNc2nc(-c3ccc(Cl)cc3)cc(C(F)(F)F)n2)cc1OC the survival was 18% (active). Cc1cccc(NC(=O)CSc2nccn2Cc2ccc(F)cc2)c1C was tested, and the survival was 71% (inactive). In the case of CCc1ccccc1NC(=O)c1cc(S(=O)(=O)N2CCC(C)CC2)cn1C, the survival is reported as 22% (inactive). With CCOC(=O)N1CCN(c2ncnc3c2cnn3-c2ccccc2)CC1 the survival was 112% (inactive). In the case of COc1ccc(OC(=O)c2cc(-c3ccc4c(c3)OCCO4)on2)cc1, the survival is reported as 109% (inactive). In the case of COc1ccc(C2CC(=O)c3cc(-c4nc(-c5ccc(Cl)cc5)c(C)s4)c(=O)[nH]c3C2)cc1 (centres undefined), the survival is reported as 71% (inactive). In the case of Cc1ccc(OCc2nc3ccccc3n2Cc2ccccc2Cl)cc1, the survival is reported as 7% (active). COc1ccc(OCCCn2c(C3CC(=O)N(c4ccc(F)cc4)C3)nc3ccccc32)cc1 (centres undefined) was tested, and the survival was 85% (inactive). CCc1ccc(-c2cc(C)no2)cc1S(=O)(=O)Nc1cc(OC)c(OC)c(OC)c1 was tested, and the survival was 83% (inactive). For CC(=O)c1ccc(N2CCN(C(=O)C3CCN(S(=O)(=O)c4c(C)noc4/C=C/c4ccc(C)cc4)CC3)CC2)cc1, the survival was 127% (inactive). For Cc1ccc(Sc2c(C)nn(C(C)(C)C)c2OC(=O)C(C)(C)C)cc1, the survival was -8% (active). For CCc1cccc(C)c1NC(=O)CCS(=O)(=O)c1cc(Br)cc2c1N(C(=O)C1CC1)CC2, the survival was 85% (inactive). For Cc1ccc(CNC(=O)c2ccc3c(c2)NC(=O)C(CS(=O)(=O)Cc2cccc(F)c2)N3)cc1 (centres undefined), the survival was 117% (inactive). With Cc1ccc(C(=O)Nc2ccc(-c3nc4ccccc4s3)c(O)c2)c(C)c1 the survival was 91% (inactive). In the case of CC(C)c1ccc(NC(=O)Cc2ccc(NC(=O)N3CCCCc4ccccc43)cc2)cc1, the survival is reported as 110% (inactive). In the case of C/C(=N/OCC(=O)Nc1sc2c(c1C#N)CCCC2)c1cccs1, the survival is reported as 111% (inactive). In the case of CC(C)(C)c1ccc(-c2nnc(-c3ccccc3NC(=O)c3ccc(F)cc3F)o2)cc1, the survival is reported as 144% (inactive). In the case of Cc1ccc(Cl)cc1NC(=O)C(NS(=O)(=O)c1ccc2c(c1)CCC(=O)N2)c1ccccc1 (centres undefined), the survival is reported as 70% (inactive). Cn1c(=O)c(=O)n(C)c2cc(N3CCCC3)c(NC(=O)c3ccccc3Cl)cc21 was tested, and the survival was 86% (inactive). With Cc1ccc(-c2cnc(NC(=O)CCC(=O)N3CCCCC3)n2C)cc1 the survival was 110% (inactive). With CCOc1ccc(CCNC(=O)CSCc2nc(-c3cccc(C)c3)oc2C)cc1OCC the survival was 80% (inactive). CCN1CCN(CCCNC(=O)c2ccc3c(c2)sc2nc(-c4ccc(OC)cc4)cn23)CC1 was tested, and the survival was 82% (inactive). With Cc1ccc(C)c(CN2CCCN(Cc3ccc(F)cc3)S2(=O)=O)c1 the survival was -6% (active). With COc1ccc(CCNC(=O)c2cc(=O)[nH]c3ccc(S(=O)(=O)N4CCCCC4C)cc23)cc1OC (centres undefined) the survival was 127% (inactive). COc1ccc(C2C(=O)N(C3CCCCCC3)CC(=O)N2Cc2ccccc2)cc1 (centres undefined) was tested, and the survival was 67% (inactive). In the case of CCOc1ccc2c(c1)c(=O)c(C(=O)c1ccc3c(c1)OCO3)cn2Cc1cccc(F)c1, the survival is reported as 91% (inactive). In the case of COc1cc(Nc2nc3ccc(Cl)cc3nc2-n2nc(C)cc2C)cc(OC)c1, the survival is reported as 93% (inactive). CCOC(=O)c1c(NC(=O)c2cc(Cl)ccc2Cl)sc2c1CCCC2 was tested, and the survival was 76% (inactive). With COc1ccc(N(C(=O)COc2ccc(Br)cc2)S(=O)(=O)c2ccc(C)cc2)cc1 the survival was 87% (inactive). For CCn1c2c(c(=O)n3ncc(C(=O)Nc4ccc(F)cc4Cl)c13)CN(Cc1ccc(OC)cc1)CC2, the survival was 14% (active). COc1ccccc1CCNC(=O)C1CCN(c2nc3ccccc3nc2C(F)(F)F)CC1 was tested, and the survival was 121% (inactive). CCOc1ccc(C(=O)c2c(N)c(-c3nc(-c4ccc(OCC)cc4)cs3)c3ccccn23)cc1 was tested, and the survival was 103% (inactive). Cc1ccc(NC(=O)C(=O)NCC(c2ccc3c(c2)OCO3)N2CCN(c3ccccc3)CC2)cc1 (centres undefined) was tested, and the survival was 75% (inactive). For COc1ccc(NC(=O)C2=C(C)Nc3nc(SCc4ccc(Cl)cc4)nn3C2c2cccc(OC)c2OC)cc1 (centres undefined), the survival was 60% (inactive). In the case of CCn1ccc2c(OCC(=O)Nc3ccccc3C(F)(F)F)cccc2c1=O, the survival is reported as 80% (inactive). With CCOCCc1nn2c(=O)cc(COC(=O)CNC(=O)c3cccc(C)c3)nc2s1 the survival was 84% (inactive). In the case of Cc1sc(NC(=O)COc2ccc(C(C)(C)C)cc2)c(C(=O)OC(C)C)c1C, the survival is reported as 10% (active). Cc1ccccc1Nc1c(-c2ccco2)nc2c(C)cccn12 was tested, and the survival was 1% (active). O=C(NC1CC(=O)N(c2ccccc2)C1)c1ccc(S(=O)(=O)N2CCOCC2)cc1 (centres undefined) was tested, and the survival was 14% (active). In the case of Cc1oc(-c2cccc(Cl)c2)nc1CSCC(=O)NCc1ccccc1Cl, the survival is reported as -1% (active). In the case of COc1cc2oc(=O)c(CC(=O)N3CCCCC3)c(C)c2cc1Cl, the survival is reported as 84% (inactive). For CCCn1cnc2cc(NC(=O)c3cc(OC)c(OC)c(OC)c3)ccc21, the survival was 76% (inactive). CCOc1ccc(C(=O)N(Cc2nc(-c3cccc(C)c3)no2)C(C)C)cc1 was tested, and the survival was 2% (active). With Cc1ccc(C(=O)Nc2ccc3c(c2)N(C)C(=O)c2ccccc2S3)cc1 the survival was 99% (inactive). With O=C(NCc1ccccc1Cl)c1nnc(Cc2ccc(Cl)cc2)o1 the survival was 85% (inactive). With Cc1cn(C)c(CC(=O)N2CCN(c3ccccc3F)CC2)c1C(=O)O the survival was 69% (inactive). CC(=O)C1=C(c2ccc(C)cc2)N(C(C)=O)n2c(nnc2-c2ccccc2)S1 was tested, and the survival was 134% (inactive). CSc1ccc(CCNC(=O)c2ccc3c(c2)c(C)c(C)n3Cc2ccc(F)cc2)cc1 was tested, and the survival was 70% (inactive). With O=C(NC1CCCC1)C(c1ccccc1)N(Cc1ccccc1F)C(=O)c1ccco1 (centres undefined) the survival was 118% (inactive). CCCCOc1ccc(Cn2c(=O)oc3ccc(C)cc32)cc1 was tested, and the survival was 58% (inactive). For CCCOc1ccc(Cn2c(=O)sc3ccccc32)cc1, the survival was -4% (active). With COC(=O)c1ccc([C@H]2Nc3ccc(S(=O)(=O)Nc4cccc(C)c4)cc3[C@H]3C=CC[C@H]32)cc1 the survival was 68% (inactive). For COc1cc2[nH]c(=O)n(CCCC(=O)N(C)Cc3ccccc3)c(=O)c2cc1OC, the survival was 68% (inactive). For COc1cccc(CNC(=O)CN2C(=O)COc3ccc(S(=O)(=O)N4CCCCC4)cc32)c1, the survival was 100% (inactive). CC(=O)c1ccc(NC(=O)c2cc3c([nH]c2=O)CC(c2ccccc2)CC3=O)cc1 (centres undefined) was tested, and the survival was 85% (inactive). In the case of CCc1nnc(NC(=O)CSc2nccn2-c2ccc(OC)cc2)s1, the survival is reported as 135% (inactive). With O=C(NCc1ccccc1)c1cc(Sc2cccc(Cl)c2)nc2ccccc12 the survival was 78% (inactive). For C#CCNc1c2c(nc3nnnn13)CCCC2, the survival was 104% (inactive). CCC(C(=O)NCc1cc(OC)ccc1OC)n1nc(C)c2sc3ccccc3c2c1=O (centres undefined) was tested, and the survival was 87% (inactive). CC(=O)Nc1ccc(NC(=O)c2cc(-c3ccc4c(c3)OCCO4)on2)cc1 was tested, and the survival was 109% (inactive). With COc1ccc2c(c1)c1c(c(=O)n(Cc3ccccc3)c(=O)n1Cc1ccc(C)cc1)n2C the survival was 87% (inactive).
